Molecules are shown by their SMILES. This is part of a sample that, as a whole, favours compounds with a hit. Of some 83,000 tested, about 20% had one in any assay.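 48-hour exposure, single concentration, 96-well plates; percent growth endpoint where 0 means no net growth. Active: below 10.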 Calls of active or inactive are those of the source.

In this experiment the test system is SN12C renal. Put plainly: NCI-60 one-dose screen, 48 h (100 = growth as untreated, 0 = no growth, -100 = all killed). Particulars: 10 µM unless noted.
Take `CC(=O)Nc1ccc(S(=O)(=O)N2C(=O)CCC2C(=O)Nc2ccc(Br)cc2)cc1` (configuration not stated): the growth is 49.9% (inactive). For `O=C(O)c1ccc(-n2c(=O)c3ccccc3c3ccccc3c2=O)cc1` the value was 107% (inactive); for `CS(=O)(=O)N(c1cc(-c2ccc3ncnc(Nc4cccc(Cl)c4)c3c2)cnc1Cl)S(C)(=O)=O`, 21.6% (inactive); for `CN(C)c1ncc(-c2ccc(C(F)(F)F)cc2)c(NC2CCCCCC2)n1`, 45.9% (inactive).

Turning to `O=S(=O)(NCCNc1cc(-c2cn(-c3ccccc3)nc2-c2ccccc2)ccn1)c1cccc2ccccc12`, the growth is 58.9% (inactive). For `CC/C=C\C[C@H](O)C/C=C1/C(=O)C(Cl)=C[C@@H]1C/C=C\CCCC(=O)O` the value was 22.8% (inactive); for `CC[C@H](C)[C@@H]1NC(=O)[C@H]([C@@H](C)O)NC(=O)C(Cc2ccccc2)NC(=O)[C@@H]2CCCN2C(=O)C(C(C)C)NC(=O)C(Cc2ccccc2)NC(=O)CNC(=O)[C@@H]2CCCN2C1=O` (some centres not stated), 72.5% (inactive).

As for `O=C(Nc1cc(C(F)(F)F)cc(C(F)(F)F)c1)Nc1ccc(OCc2nnc(-c3ccc(Cl)cc3)o2)c(F)c1`, the growth is 11.1% (inactive). For `Oc1ccc(N=Cc2ccccc2)cc1` the value was 96.5% (inactive); for `Nc1ccccc1C#C/C=C\C#Cc1cccc(O)c1`, 67.2% (inactive). For the compound `CCn1cc(C(=O)O)c(=O)c2cc(F)c(N3CCN(S(=O)(=O)c4ccc(Cl)cc4Cl)CC3)cc21`, the growth was 10.3% (inactive). Then `COc1cc(CNC(=O)CSc2nc3ccccc3c(=O)n2Cc2cc(OC)c(OC)c(OC)c2)cc(OC)c1OC`, with 96.6% (inactive).

Source of the values: PubChem BioAssay (NCI).
